Only some compounds are listed: those with a hit (about 3.6% of all), similar ones and a draw of the others.
Sfp inh: qHTS Assay for Inhibitors of Bacillus subtilis Sfp phosphopantetheinyl transferase (PPTase); 4'-phosphopantetheinyl transferase ffp (Bacillus subtilis), Q9F4F7; Biochemical Sfp PPTase activity, qHTS; Potency, µM, without a hit: largest response in the series, negative = inhibition, hits mostly inhibitors; actives 3.5% (n = 310,000); AID 1490, 2009;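 further: the enzyme is Sfp with the accession as filed and its product quenches rhodamine fluorescence; 0% = enzyme reaction without inhibitor and -100% = no enzyme wells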
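With Hepes-Na pH 7.6 buffer containing 10 mM MgCl2, Sfp (15 nM) modified BHQ-2-YbbR (12.5 uM) using rhodamine-CoA (5 uM). Two reads 30 minutes apart at 525/598 nm yielded each well's rate.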
JMJD2E inh: qHTS Assay for Inhibitors of Human Jumonji Domain Containing 2E (JMJD2E); Lysine-specific demethylase 4E (Homo sapiens), B2RXH2; JMJD2E catalytic domain, FDH-coupled NADH fluorescence (FDH is formaldehyde dehydrogenase); Potency, µM (top dose mostly 57.1 µM), without a hit: top-dose activity change, negative = inhibition, most hits filed as inhibitors; actives 1.6% (n = 230,000); AID 2147, 2009; active means well fitted inhibition curve with a large enough effect, not every such curve was filed as active; inconclusive means small, poorly fitted or top-dose-only effect, or another doubt; inactive means no such curve, though single readings can be large or run the other way;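 further: 0% = wells with enzyme and -100% = buffer wells without enzyme; nearly all actives have a fitted effect of over 50% in size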
Target sequence (B2RXH2 1-337 limits assumed): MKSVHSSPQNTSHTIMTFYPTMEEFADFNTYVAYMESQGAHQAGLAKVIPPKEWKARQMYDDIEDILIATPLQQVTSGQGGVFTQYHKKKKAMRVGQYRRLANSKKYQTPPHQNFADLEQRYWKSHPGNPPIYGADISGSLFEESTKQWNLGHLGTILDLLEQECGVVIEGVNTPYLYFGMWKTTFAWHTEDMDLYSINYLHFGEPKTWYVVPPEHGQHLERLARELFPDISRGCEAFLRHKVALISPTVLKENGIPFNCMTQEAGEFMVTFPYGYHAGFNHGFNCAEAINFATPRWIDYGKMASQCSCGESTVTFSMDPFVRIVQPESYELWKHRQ
KAT2A inh: qHTS Assay for Inhibitors of GCN5L2; Histone acetyltransferase KAT2A (Homo sapiens), Q92830; GCN5L2 HAT assay, ThioGlo1 CoA-SH fluorescence; Potency, µM (highest dose often 58.9 µM), for the others: at the top dose activity change, negative = inhibition, most hits filed as inhibitors; actives 0.21% (n = 390,000); AID 504327, 2011; further: on the % scale 0 is the no-effect control and ±100 the full control effect
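Compounds, pin-transferred from DMSO stocks, meet 20nM GCN5L2 for 15 min before the reaction begins with H3(1-25) peptide (75uM) and acetyl-CoA (70uM). Thiol-reactive ThioGlo1 reports CoA release over 20 min at room temperature.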
Epigenetic derep: Quantitative High-Throughput Screen for Regulators of Epigenetic Control; murine LDR cells, GFP reporter derepression, 30 h; Potency, µM (top dose mostly 53.9 µM), for the others: at the top dose GFP activation, actives largely listed as activators; actives 0.2% (n = 280,000); AID 1865, 2009; further: % of control where 0% means no effect; nearly all actives have a fitted effect of over 60% in size
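Murine LDR cells bearing a silenced CMV-driven GFP reporter were exposed to compound for 30 h at 37 C. After PBS washes, GFP-positive cells (20-120 um objects) counted by laser-scanning microplate cytometry.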
NPSR antagonist: qHTS Assay for Antagonists of the Neuropeptide S Receptor: cAMP Signal Transduction; CHO-NPSR cells, cAMP TR-FRET, antagonist mode; AID 1461, 2008; actives 1% (n = 220,000); Q6W5P4; Potency, µM (series often up to 38.3 µM), without a hit: top-dose activity change, negative = inhibition, actives largely listed as inhibitors; further: on the % scale 0 is the no-effect control and ±100 the full control effect; nearly all actives have a fitted effect of over 50% in size
Target sequence (Q6W5P4 whole entry, looked up): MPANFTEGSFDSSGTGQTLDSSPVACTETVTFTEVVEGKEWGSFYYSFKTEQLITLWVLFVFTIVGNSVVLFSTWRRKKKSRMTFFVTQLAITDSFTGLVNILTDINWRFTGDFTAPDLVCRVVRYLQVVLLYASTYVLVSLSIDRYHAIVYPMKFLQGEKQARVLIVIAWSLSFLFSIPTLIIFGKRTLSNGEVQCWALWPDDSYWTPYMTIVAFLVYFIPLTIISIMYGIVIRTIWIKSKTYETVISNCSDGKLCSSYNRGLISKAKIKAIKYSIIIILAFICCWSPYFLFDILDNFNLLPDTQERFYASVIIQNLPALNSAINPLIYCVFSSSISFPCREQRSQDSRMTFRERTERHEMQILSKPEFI
IMPase Li inh: qHTS Assay for Identifying the Cell-Membrane Permeable IMPase Inhibitors: Potentiation with Lithium; AID 1457, 2008; CHO-M1 cells, IP1 TR-FRET (IP-One), carbachol + lithium; Potency, µM (top dose mostly 59.4 µM), without a hit: at the highest dose activity, negative = IMPase inhibition, most hits filed as inhibitors; actives 0.35% (n = 210,000);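 further: IP1 builds up when IMPase is blocked and the TR-FRET signal falls; plate controls were basal vehicle for no effect and high inhibitor control for full effect; nearly all actives have a fitted effect of over 50% in size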
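Test compounds were applied to CHO-M1 cells previously cultured for 16–30 h at 2000 per well. A small lithium amount accompanied them; after 30 min at 37C, IP1 was quantified by TR-FRET.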
* hit, by the source's call; ? = inconclusive; / = not tested or not shown; ! = not active in a repeat; [ ] = another dose, or the depositor's remark. Unless noted, the call rests on the fitted dose curve; in most records, active means well fitted curve in the direction sought with a large enough effect; inconclusive means small, poorly fitted or top-dose-only effect, or another doubt; inactive means no such curve, though single readings can be large; an effect the other way counts as inactive or inconclusive. Potency means the concentration at half of the fitted maximal effect.

SMILES | Sfp inh | JMJD2E inh | KAT2A inh | Epigenetic derep | NPSR antagonist | IMPase Li inh
O=C(c1cc(-c2ccncc2)nc2ccc(Br)cc12)N1CCN(c2ccccn2)CC1 | -8% | 6% | / | -1% | ? | -7%[38.3 µM]
CCOC(=O)CSc1nc(-c2ccccc2)nc2ccc(F)cc12 | -1% | -8% | -16% | -2% | 1%[46.1 µM] | 10µM*
Cc1ccc(-c2ccc(CCC(=O)O)o2)cc1 | 45µM* | ? | -24% | -1% | -9%[46.1 µM] | -10%[38.3 µM]
CCc1cc(=O)oc2cc(C)c(CN3CCCCC3)c(O)c12 | -18% | ? | -13% | 2% | 8%[46.1 µM] | -21%[38.3 µM]
CCn1c(N)c(C(=O)NCC2CCCO2)sc1=S (centres undefined) | 18µM* | -16% | -29% | 0% | 0%[46.1 µM] | -6%[38.3 µM]
O=C(NCCN1CCCCC1)c1ccc(Cn2c(SCc3ccc(F)cc3)nc3cccnc32)cc1 | / | / | -2% | 0% | / | /
CCCCCCCC/C=C\CCCCCCCC(=O)N[C@H](CO)Cc1ccc(O)cc1 | 14% | / | -16% | / | / | /
Cc1snc(SCC(=O)c2ccc([N+](=O)[O-])cc2)c1C#N | 20µM* | 4.5µM* | 6.3µM* | 0% | -8% | 14%
COc1ccc(CNC(=O)c2ccc(Cn3nc(C)cc3C)o2)cc1 | 6% | / | 1% | / | / | /
COc1ccc(Cn2ccc3nc(C)c(C(=O)N4CCN(c5cc(C)ccc5C)CC4)cc3c2=O)cc1 | / | / | -4% | 1% | / | /
COc1cccc(N2CCN(c3ncnc4c3cnn4-c3ccc(C)cc3C)CC2)c1 | -6% | ? | -8% | 1% | 10µM* | 30%[38.3 µM]
Cc1cc(=S)c2ccccc2[nH]1 | 56µM* | -6% | -16% | 0% | -27% | /
c1ccc(C2[C@H]3CN(Cc4cccnc4)[C@H](c4ccccc4)C34CC2(c2cccnc2)C4)cc1 (some centres undefined) | 56µM*! | -2% | -14% | 2% | ? | 18%
Br/C(=N\Nc1nn[nH]n1)c1ccncc1 | / | / | / | / | / | -1%
COc1ccc(N2CCN(C(C)C(=O)N3CC(C)OC(C)C3)CC2)cc1 (centres undefined) | ? | 22µM* | -4% | -1% | 18% | 3%
CC(C)c1ccc(S(=O)(=O)c2nnn3c2nc(N2CCCCC2)c2sccc23)cc1 | / | / | -19% | 1% | / | /
Cc1ccc(-n2ncc3c(N4CCN(CCO)CC4)ncnc32)cc1Cl | / | / | -6% | -1% | / | /
O=C(NCc1ccccn1)c1ccc(=O)oc1 | 89µM* | ? | -6% | 0% | -19%[46.1 µM] | -9%[38.3 µM]
COc1ccc(Cl)cc1NC(=O)c1c(NCc2cccnc2)sc2c1CCC(C)C2 (centres undefined) | / | / | -11% | ? | / | /
CCN(CC)CCCOC(=O)C1(c2ccccc2)CCCC1 | -18% | -4% | -2% | -4% | -6%[46.1 µM] | 40%[38.3 µM]
Oc1ccc(/C=N/NC(=S)NCCN2CCOCC2)c(O)c1 | 7% | 35µM* | -8% | -2% | -5% | 30%
O=C(/C=C/c1cc[n+](CC(=O)c2ccc3cccc4c3c2CC4)cc1)c1ccc2cccc3c2c1CC3 | 35µM* | ? | -22% | 1% | -7% | /
CN(C1CCCCC1)S(=O)(=O)c1ccc2c(c1)c(=O)c(C(=O)N1CCN(c3ccccc3F)CC1)cn2C | / | / | -11% | 4% | / | /
CCC(C)NC(=O)c1c(C)oc2nc(C)nc(N3CCOCC3)c12 (centres undefined) | / | / | 7% | 1% | / | /
CC(=O)CSc1nc2c(c(=O)[nH]c(=O)n2C)n1Cc1cccc(Br)c1 | 45µM* | / | -7% | / | / | /
SMILES | Sfp inh | JMJD2E inh | KAT2A inh | Epigenetic derep | NPSR antagonist | IMPase Li inh
CCCNC(=O)[C@H]1O[C@@H]1C(=O)N[C@H](C(=O)N1CCC[C@H]1C(=O)OC)[C@@H](C)CC | 21% | / | -8% | 3% | / | 1%
Cc1nc(SCC(=O)O)c(C#N)c(-c2ccco2)c1C(=O)N(C)C | -2% | -12% | -9% | -6% | 11% | /
CCN(CC)C(=O)Cn1c(SCC(=O)Nc2ccc(F)cc2)nc2ccccc21 | / | / | 14% | -3% | / | /
CCOC(=O)C1=C(CC)OC(N)=C(C#N)C1c1ccc(OC)c(OC)c1OC (centres undefined) | 0% | -7% | -4% | 0% | 8% | -3%
O=C(Cc1cccs1)NCCSc1c(-c2ccc(Cl)cc2)[nH]c2ccccc12 | 5% | ? | -11% | 0% | 10µM* | 5%
Cc1cc(C)c2c(c1)NC(C(=O)O)C1CC=CC21 (centres undefined) | 89µM* | / | 28µM* | / | / | /
O=C(N/N=C/c1ccc(OCc2ccccc2)cc1)c1cc[n+](Cc2ccccc2)cc1 | -14% | 32µM* | -4% | -1% | -30%[46.1 µM] | /
COc1cc(/C=N/n2c(-c3cc(C)[nH]n3)n[nH]c2=S)ccc1O | 50µM* | -12% | -5% | 0% | 1% | /
Cc1cc(C)c(C#N)c(=N)o1 | 14µM* | ? | -6% | -9% | 13%[46.1 µM] | 7%[38.3 µM]
N#Cc1c(-n2ncnc2-c2ccc(F)cc2)sc2c1CCCCC2 | / | / | -6% | -2% | / | /
NOCc1ccccc1 | -13% | / | 0% | / | / | /
COC(=O)[C@H](CCSC)NC(=O)C/C=C\[C@@H](C)CO | 25% | / | / | 3%[10.1 µM] | / | /
COc1cc(C(=O)N2CCN(Cc3ccccn3)CC2)cc(OC)c1OC | 35µM* | / | -7% | / | / | /
Oc1ccc(NC(=S)Nc2ccc(O)cc2)cc1 | 45µM* | ? | 1% | -3% | -21% | 1%
O=C(O)C(Cc1c[nH]c2ccccc12)NS(=O)(=O)c1cccc2nsnc12 (centres undefined) | 56µM* | 0% | 7% | 0% | -24%[46.1 µM] | 3%
CCC1=NN(C(=O)c2ccc(Cl)cc2)C(O)(c2ccccc2)C1 (centres undefined) | 9% | / | -18% | / | / | /
CN(C)c1ccc(C(c2nnnn2C(C)(C)C)N2CCc3ccccc3C2)cc1 (centres undefined) | -12% | -11% | -1% | -2% | -17%[46.1 µM] | -14%[38.3 µM]
O=C(c1ccc(=O)[nH]c1)N1CCN(S(=O)(=O)c2cc(C(F)(F)F)ccc2Cl)CC1 | 10% | / | -3% | / | / | /
COc1ccc(-n2nc3cc(C)c(N)cc3n2)cc1Cl | 79µM* | / | -3% | / | / | /

Screens (PubChem BioAssay)
